Experimental data taken from PubChem BioAssay AID504834 (National Center for Advancing Translational Sciences (NCATS), 2011).
Hit rate of the full screen: of about 320,000 compounds, about 22,000 (6.9%) were called active. About 27% were inconclusive and are not listed. The entries come from a sample that favours actives as a whole. Unmarked numbers belong to inactive results. Calls come from the whole dose curve; as a rule, active = well fitted inhibition curve with a large enough effect; inconclusive = small, poorly fitted or top-dose-only effect, or another doubt; inactive = no such curve, though single readings can be large or run the other way.

Experiment: Primary qHTS for delayed death inhibitors of the malarial parasite plastid, 96 hour incubation
Settings: P. falciparum luciferase reporter growth; series mostly up to 28.7 µM; activity change, negative = inhibition: at the top concentration
Summary of the method: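 96 h incubation, 37 C, 5% CO2, of luciferase-reporter P. falciparum-infected RBCs (2% hematocrit, 0.05% parasitemia final) with test compounds; endpoint luminescence.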
% is set by controls: 0 for no effect and ±100 for the full control effect; potency is the fitted concentration of half-maximal effect.

Structure (SMILES)	activity change, negative = inhibition [%]	Potency
Cc1nc(N2CCN(c3ccccn3)CC2)c2c(C)c(C(=O)Nc3ccc(F)cc3)sc2n1		4.15 µM (active)
Cc1cccc(NC(=O)NC(=S)NC(=O)c2ccccc2)c1	111	
COc1ccc(-c2cnc(SCCNC(=O)c3ccc4c(c3)OCO4)[nH]2)cc1	-6.78	
CCOC(=O)c1c(C)[nH]c(C(=O)NCc2ccccc2OC)c1C	55.2	
O=[N+]([O-])c1ccc(NC(=S)N2CCN(c3ccccn3)CC2)cc1	0	
Cc1oc2cc(Br)c(O)c(Br)c2c1C(=O)c1ccccc1	14.3	
O=C(CCNC(=O)C1CCN(S(=O)(=O)c2ccccc2)CC1)NC1CC1	41.2	
CC(OC(=O)/C=C/c1ccccc1)C(=O)Nc1ccc(C(N)=O)cc1 (configuration not stated)	-9.65	
Cc1ccc(NC(=O)CSc2sc3c(O)cc(=O)[nH]c3c2C#N)cc1C		inactive
CCC1(c2ccccc2)C(=O)NC(=O)N(C)C1=O (configuration not stated)		15.1 µM (active)
CSCCC(NC(=O)c1ccco1)C(=O)Nc1cc(C)ccn1 (configuration not stated)	157	
CC(Oc1ccc(F)cc1)C(=O)N1CCN(c2ncccn2)CC1 (configuration not stated)	7.12	
CN(C)S(=O)(=O)c1ccc(N2CCCC2)c(C(=O)Nc2ccc(Br)cc2F)c1		8.28 µM (active)
Cc1onc(-c2c(Cl)cccc2Cl)c1C(=O)NNC(=O)c1c(-c2c(Cl)cccc2Cl)noc1C		8.28 µM (active)
COc1ccc(C(=O)N2CCN(c3ncccn3)CC2)cc1S(=O)(=O)N1CCOCC1	29.3	
COCCNC(=O)COc1ccc(C)c(C)c1	24.7	
COc1ccc(S(=O)(=O)NC(C)C(=O)NCc2ccncc2)cc1Cl (configuration not stated)	-22.5	
CC(=O)NC(CC(=O)O)c1ccc(F)cc1 (configuration not stated)	137	
COc1ccc(C(C(=O)NC2CCCCC2)N(C(=O)CCl)c2ccccc2Cl)cc1 (configuration not stated)		0.294 µM (active)
Cc1cc(C)n(S(=O)(=O)c2cccc([N+](=O)[O-])c2)n1	-17.8	
Cc1ccc(NC(=S)N(CCN(C)C)Cc2cccs2)cc1C	14.5	
Nc1c(C(=O)NCc2ccccc2)nnn1Cc1cccc(Cl)c1	-16.3	
COc1ccc(-c2onc3ccc(C(C)=O)cc23)cc1	25.1	

Structure (SMILES)	activity change, negative = inhibition [%]	Potency
Cc1ccc(S(=O)(=O)CC(=O)NC(C)c2ccccc2)cc1 (configuration not stated)	-14	
O=C(Nc1ccc(C(=O)NCc2ccccc2Cl)cc1)C1=CSCCO1	-3.26	
Cc1ccc(C23CC4CC(CC(C(=O)NCC(=O)O)(C4)C2)C3)cc1	-2.65	
CCCCNC(=O)C1CCC(=O)N1CCc1ccccc1 (configuration not stated)	14.2	
CCOc1ccc(C)cc1S(=O)(=O)NC1CCCCCC1	-19.9	
COC(=O)CNS(=O)(=O)c1ccc(OC)cc1	3.86	
COc1ccc(CCNC(=O)CS(=O)(=O)Cc2nc(-c3ccc(C)cc3)oc2C)cc1OC	4.87	
Cc1cc(C)cc(OCC(=O)NC(C)c2ccccc2)c1 (configuration not stated)	-4.04	
Cc1ccc(NC(=O)/C(=C\c2ccccc2)NC(=O)c2ccco2)cc1	19.5	
COc1cc2c(cc1OC)C(c1ccc(C)o1)CC(=O)N2 (configuration not stated)		13.1 µM (active)
O=C(CN1CCN(c2ccccc2)CC1)Nc1ccc(F)cc1	10.7	
COc1ccc(CNc2nnnn2C)cc1	-14.9	
Cc1ccc(OCC(=O)N2CCN(C(=O)c3cccnc3)CC2)cc1	477	
COc1ccc(N(C)S(=O)(=O)c2ccc3c(c2)CC(C)N3C(=O)C2CC2)c(OC)c1 (configuration not stated)	11.3	
Cc1nn(-c2ccccc2)c(Cl)c1/C=N/NC(=O)c1nn(C)cc1[N+](=O)[O-]	-22	
CCOC(=O)c1sc(=NC(=O)c2ccc(Br)cc2)n(C)c1C	65.4	
Cc1cccc(OCC(=O)NCC(=O)N/N=C/c2ccc(N(C)C)cc2)c1		7.38 µM (active)
COc1ccccc1N(CC(=O)Nc1ccccc1C(=O)N1CCCC1)S(C)(=O)=O		9.28 µM (active)
CCOC(=O)C1=C(C)NC(SC)=NC1c1ccccc1 (configuration not stated)	-21.1	
CCc1ccccc1NC(=O)/C(=C/c1ccccc1)c1ccccc1		8.28 µM (active)
CCS(=O)(=O)NCCc1ccc(OC)c(OC)c1	7.66	
CCOc1ccc(CN(C)C(=O)c2ccc(=O)[nH]c2)cc1	-5.36	
CCOC(=O)c1sc(NC(=O)c2sc(C)nc2C)nc1C	32.2	

Structure (SMILES)	activity change, negative = inhibition [%]	Potency
CN(CC(=O)Nc1ccc(F)c(F)c1F)C(=O)C1CC(=O)N(C2CCCC2)C1 (configuration not stated)	51.1	
COc1ccccc1C(=O)NN1C(=O)C2C3C=CC(O3)C2C1=O (configuration not stated)	12.9	
COc1ccc(NC2CCCN(C(=O)c3ccncc3)C2)cc1 (configuration not stated)	8.58	
COc1ccc(C(=O)Nc2ccccc2C(=O)N/N=C/c2ccccc2OC)cc1	-12.8	
CC(C)[C@@H](NC(=O)OC(C)(C)C)C(=O)NCC1CCC(C(=O)N[C@@H](Cc2ccccc2)C(=O)O)CC1 (some centres not stated)	-3.55	
COc1ccccc1CCNC(=O)CN1C(=O)NC2(CCCC2)C1=O	-0.162	
COc1ccc(CNC(=O)C(C)n2nc(C)c3c(C)n(-c4ccccc4)nc3c2=O)c(OC)c1 (configuration not stated)		10.4 µM (active)
Cc1nc2c(C(=O)NCc3ccc4c(c3)OCO4)c[nH]n2c(=O)c1Cc1ccccc1F	69.3	
Cc1cc(Cl)nc(NC(=O)Nc2cccc(Cl)c2)n1	26.6	
CCOC(=O)c1sc(NC(=O)c2ccncc2)nc1C		9.28 µM (active)
O=C(NCCCc1ccccc1)C1CCC(CNc2c(N3CCCCC3)c(=O)c2=O)CC1 (configuration not stated)	-25.3	
COc1ccc(NC(=O)CN(C)C(=O)Cc2coc3cc(C)c(C)cc23)cc1	-1.57	
Cc1cccc(N2CCN(C(=O)COCc3cc(-c4ccc5c(c4)OCO5)on3)CC2)c1C	63.5	
O=C(Nc1cccc(Br)c1)c1ccc2snnc2c1	-23.8	
Cc1ccc2cccc(OCCCOc3ccccc3CO)c2n1	42.1	
CCOc1ccc(N(CC(=O)Nc2cccc(OC)c2)S(C)(=O)=O)cc1	-19.7	
CCCCC(c1nnnn1CS(=O)(=O)c1ccc(C)cc1)N1CCC(C(N)=O)CC1 (configuration not stated)	-0.154	
C=CCn1c(SCc2c(C(=O)OC)sc(N)c2C(=O)OC)nnc1-c1ccc(Cl)cc1		3.29 µM (active)
COc1ccc(OC)c(S(=O)(=O)N(C)CC(=O)N2CCN(c3ccccc3)CC2)c1	3.74	
CC(C)c1nc2sc3c(c2c(=O)n1N)CC(C)(C)OC3		4.65 µM (active)
Cc1c(C)n(Cc2ccc(Cl)cc2)c2ccc(C(=O)NCCCN3CCOCC3)cc12	-20	
